Measured values as given in PMC4336329 (PLoS ONE, 2015).
In all, about 310,000 compounds went through this assay and about 14,000 (4.5%) showed an effect of 50% or more. Effects have a minus sign here. Many of the other results were omitted from the sample, so strong results are more common in it than they were.

Biological target: human ether-à-go-go-related gene (hERG) potassium channel (human, UniProt Q12809)
Assay: primary screen, population patch clamp on CHO cells stably expressing hERG; higher = less effect of the substance
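Also: peak tail current of the secondary pulse compared with the same well before compound.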

human ether-à-go-go-related gene (hERG) potassium channel, sequence (Q12809 whole entry, looked up): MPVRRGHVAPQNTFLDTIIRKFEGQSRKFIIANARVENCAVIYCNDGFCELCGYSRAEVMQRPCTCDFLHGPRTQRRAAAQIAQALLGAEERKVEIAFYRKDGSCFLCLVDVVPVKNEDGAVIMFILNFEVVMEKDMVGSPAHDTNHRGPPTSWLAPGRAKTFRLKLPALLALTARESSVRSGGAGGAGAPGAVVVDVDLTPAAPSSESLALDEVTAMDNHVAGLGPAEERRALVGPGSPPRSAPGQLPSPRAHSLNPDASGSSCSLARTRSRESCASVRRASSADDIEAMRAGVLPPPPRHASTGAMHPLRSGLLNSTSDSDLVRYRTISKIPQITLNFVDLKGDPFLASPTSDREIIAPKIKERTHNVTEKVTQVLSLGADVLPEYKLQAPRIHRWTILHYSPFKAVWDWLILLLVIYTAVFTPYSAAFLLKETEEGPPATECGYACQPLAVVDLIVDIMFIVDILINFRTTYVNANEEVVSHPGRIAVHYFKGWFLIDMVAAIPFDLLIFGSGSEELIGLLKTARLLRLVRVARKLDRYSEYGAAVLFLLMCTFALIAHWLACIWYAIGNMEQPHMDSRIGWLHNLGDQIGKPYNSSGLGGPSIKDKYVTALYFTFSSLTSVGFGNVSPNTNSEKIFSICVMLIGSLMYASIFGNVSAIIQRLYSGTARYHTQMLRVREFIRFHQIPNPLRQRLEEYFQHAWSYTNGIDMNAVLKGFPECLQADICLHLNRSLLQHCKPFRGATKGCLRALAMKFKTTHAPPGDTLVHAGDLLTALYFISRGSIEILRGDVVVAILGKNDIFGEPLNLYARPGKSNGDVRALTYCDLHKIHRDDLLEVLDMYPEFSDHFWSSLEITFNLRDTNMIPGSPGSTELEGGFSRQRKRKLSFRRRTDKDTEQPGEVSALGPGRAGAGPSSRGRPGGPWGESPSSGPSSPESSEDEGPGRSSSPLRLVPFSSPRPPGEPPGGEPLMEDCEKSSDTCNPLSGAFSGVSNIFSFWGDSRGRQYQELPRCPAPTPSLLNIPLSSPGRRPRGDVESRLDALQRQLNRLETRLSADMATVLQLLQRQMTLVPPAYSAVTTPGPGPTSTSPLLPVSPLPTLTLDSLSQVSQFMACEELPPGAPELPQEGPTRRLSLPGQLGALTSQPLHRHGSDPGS

Compound	hERG current change (%, negative = inhibition) at 10uM
Cc1cc(N2CCN(C(=O)c3ccco3)CC2)nc(-c2ccccc2)n1	-65.4%
Cc1ccn2cc(-c3cccc(NC(=O)C(C)C)c3)nc2c1	3.3%
CC(NC(=O)c1ccccc1)c1nnc(SCc2nc3ccccc3c(=O)[nH]2)n1C (stereo not shown)	14%
O=c1c2ccccc2nc(N2CCCC2)n1-c1ccccc1	10.7%
COc1cccc(OCC(O)CNC(C)c2ccccc2)c1.Cl (stereo not shown)	2.14%
CCc1cc(C(c2ccccc2OC)N2CCOCC2)c(NC(=O)c2ccccc2)s1 (stereo not shown)	21.3%
O=C(Nc1ccc(Cl)cc1)N1CCCN(Cc2ccc(F)cc2)C1	-75.4%
COc1cc(OC)cc(C(=O)NC(C(=O)Nc2ccc3c(c2)CCC3)C(C)C)c1 (stereo not shown)	-1.96%
O=C(NCCC1CCCCN1S(=O)(=O)c1cccs1)C(=O)Nc1ccc(F)cc1 (stereo not shown)	-6.79%
Cc1ccc(NC(=O)c2ccccc2NS(=O)(=O)c2ccc(Cl)s2)cc1S(=O)(=O)N1CCOCC1	0.321%
O=S(=O)(/N=C(/Nc1ccccc1F)c1ccccc1)c1ccccc1	4.57%
Cc1ccc(C)c(-n2cc(CN3CCCN(C=O)CC3)c(-c3ccccc3)n2)c1	-31.9%
Br.C/C(CC1CC(COCC(C)C)OC1=O)=N\Nc1nc(-c2ccccc2)cs1 (stereo not shown)	-15.5%
CCOc1ccc(OCCC(=O)OCC(=O)c2c(N)n(C)c(=O)n(C)c2=O)cc1	-23%
CC(C)Cc1oc(C(=O)O)cc1CN.Cl	-4.32%
CCN1CCN(CCNC(=O)CCCn2nc(C)c3c(C)n(-c4ccc(C)cc4)nc3c2=O)CC1	0.678%
Cn1c(=O)cc(OCC(=O)NCCCN2CCN(Cc3ccccc3)CC2)c2ccccc21	-17.8%
CN1CCc2nc3sc(C(=O)NC4CC4)c(N)c3cc2C1	9.22%
Cl.Nc1nc(-c2ccc3c(c2)OCCO3)cs1	19.4%
COCCn1nnnc1C(c1cccs1)N1CCCC(C)C1.Cl (stereo not shown)	17.9%
C=CCn1c(NCc2ccccc2OC)nc2ccccc21	-18.9%
CN1/C(=C/C2CC(=O)NC2=O)C(C)(C)c2ccccc21 (stereo not shown)	3.26%
COc1ccc(/C=C(\NC(=O)c2ccc(C)cc2)C(=O)NCCN2CCOCC2)cc1	-64.6%
CNC(=S)N1CCN(CCN=Cc2c(O)n(-c3ccc(C)cc3)c(=S)[nH]c2=O)CC1	21.2%
C=CCNC(=O)/C(=C\c1cccc([N+](=O)[O-])c1)NC(=O)c1ccccc1	-53.4%
Cc1ccc(C)c(Cn2nnc3c(=O)[nH]c(C4CCCN(C(=O)CC(C)C)C4)nc32)c1 (stereo not shown)	-14.6%
S=c1[nH]nc(Cc2ccccc2)n1Cc1ccco1	-5.08%
CC(C)CCn1c(=O)c2ccccc2n2c(CN3C(=O)NC4(CCC(C)CC4)C3=O)nnc12 (stereo not shown)	-72.1%

Compound	hERG current change (%, negative = inhibition) at 10uM
COc1ccc(C2=NN(C(=O)c3ccco3)C(c3cc4ccccc4nc3Cl)C2)cc1 (stereo not shown)	8.45%
O=C(NCc1ccc(F)cc1)c1cc2ccccc2o1	-13.4%
Cc1ccccc1NC1=NS(=O)(=O)c2ccccc21	4.25%
O=C(C1CCCN(c2ncnc3c2nc2n3CCCCC2)C1)N1CCN(c2ccc(F)cc2)CC1 (stereo not shown)	-66.8%
CC(Sc1nc(N)cc(=O)[nH]1)C(=O)NC1CCCCC1 (stereo not shown)	-4%
CC1(NC(=O)Nc2ccccc2)CCS(=O)(=O)C1 (stereo not shown)	-53%
CCN(CC)C(=S)Sc1c(-c2ccccc2)c2cc(Cl)ccc2[nH]c1=O	5.42%
C=CCn1c(O)c(C(C)=NC2CCN(Cc3ccccc3)CC2)c(=O)[nH]c1=O	-55.7%
Cl.O=C(c1cccs1)c1coc2ccc(O)c(CN(CCO)CCO)c12	-41%
CC(C)(O)C(=O)NN(Cc1ccccc1)c1ccccc1	16.2%
Cc1ccc(CNC(=O)c2ccc(N3CCC4(CC3)CC(c3ccccc3)=NO4)c(NC(=O)c3ccco3)c2)cc1	6.09%
CCO.CCOC(=O)c1c(-c2ccccc2)oc2ccc(OC(C)C(=O)O)cc12 (stereo not shown)	-15%
CCC(=O)N1CCc2cc(Br)cc(S(=O)(=O)N3CCCCCC3)c21	-28.6%
CCc1ccc(CNCCc2c[nH]c3ccccc23)cc1.O=C(O)C(=O)O	-40.9%
N=c1c2c(-c3ccccc3)c(-c3ccccc3)n(Cc3ccco3)c2ncn1Cc1ccccc1	-69.3%
O=C(N/N=C/c1ccccc1[N+](=O)[O-])c1cccs1	5.65%
CC1CCCN(CCCNC(=O)c2nn(C)c3c2CSc2ccccc2-3)C1 (stereo not shown)	-72.5%
COc1ccccc1-n1cnnc1SC1CCOC1=O (stereo not shown)	4.66%
O=C(COC(=O)c1cc([N+](=O)[O-])ccc1N1CCOCC1)c1ccccc1Cl	-2.75%
COc1ccc(NS(=O)(=O)c2cccc(C(=O)NCCCN3CCOCC3)c2)cc1	5.96%
Cc1ccccc1OCC(=O)OCC(=O)Nc1ccc(N2CCOCC2)cc1	9.51%
COc1ccc(C(=O)NC2CCN(CC(=O)Nc3cccc(OC)c3)CC2)cc1	-25.4%
O=c1[nH]c(/C=C\c2cccs2)nc(O)c1[N+](=O)[O-]	-4.76%
CC(=O)N1CCN(c2ccccc2NC(=O)c2cc(Br)ccc2Cl)CC1	-66.6%
C=CCNC(=O)c1ccc2nc(-c3ccccc3)c(-c3ccccc3)nc2c1	-15.4%
O=S(=O)(Cc1ccccc1)Nc1ccc(S(=O)(=O)N2CCCC2)cc1	5.25%
O=C(Cn1c(=O)cnc2ccccc21)NNC(=O)c1ccccc1Cl	4.84%
